Results from PubChem BioAssay (EPA / NIEHS).
The source made the active and inactive calls. How the source made its calls: active means hit-call score of the fitted dose curve at least 0.9, where 1 is the maximum; inactive means score below 0.9.

How the values were obtained:
Details in all cases: mRNA level, 48 h; actives raise or lower the signal
[1] = read-out: DNA damage-inducible transcript 3 (DDIT3), DDIT3 (gene 1649); test: LTEA_HepaRG_DDIT3: Life Technologies and Expression Analysis (LTEA) Assay for DNA damage-inducible transcript 3 (DDIT3) using HepaRG (AID 2283488)
Summary of the method: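 HepaRG cells, 48 h after plating, exposed 48 h in serum-free induction medium to 8 half-log concentrations up to 100 uM in 0.5% DMSO, in duplicate. DDIT3 mRNA measured by TaqMan qRT-PCR, normalized to ACTB, GAPDH and POLR2A. Fitted bidirectionally against DMSO.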

[2] = read-out: Pro-epidermal growth factor (Homo sapiens) (UniProt P01133); test: LTEA_HepaRG_EGF: Life Technologies and Expression Analysis (LTEA) Assay for Epidermal growth factor (EGF) using HepaRG (AID 2283489)
Summary of the method: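 qRT-PCR readout of EGF transcript after 48 h chemical exposure of HepaRG cells; eight concentrations from 100 uM down in half-log steps, duplicate wells, 0.5% DMSO vehicle. Bidirectional curve fitting against DMSO baseline.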

[3] = read-out: Early growth response protein 1 (EGR1) transcription factor, EGR1 (gene 1958); test: LTEA_HepaRG_EGR1: Life Technologies and Expression Analysis (LTEA) Assay for Early growth response protein 1 (EGR1) transcription factor using HepaRG (AID 2283490)
Summary of the method: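 Read-out is EGR1 mRNA level by qRT-PCR, normalized to three housekeeping genes and analysed for gain or loss of signal against 0.5% DMSO. Source cells: human HepaRG, treated 48 h at up to 100 uM in half-log dilutions.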

[4] = read-out: Ezrin (EZR), EZR (gene 7430); test: LTEA_HepaRG_EZR: Life Technologies and Expression Analysis (LTEA) Assay for Ezrin (EZR) using HepaRG (AID 2283491)
Summary of the method: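 EZR transcript levels came from Fluidigm qRT-PCR and were normalized to three housekeeping genes after 48 h chemical exposure of HepaRG cells. Dosing used an 8-point half-log series with a 100 uM top concentration in 0.5% DMSO, tested in duplicate; both directions were fitted versus vehicle.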

CYP3A5 (gene 1577) = test: LTEA_HepaRG_CYP3A5: Life Technologies and Expression Analysis (LTEA) Assay for CYP3A5 using HepaRG (AID 2283493)
Summary of the method: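 HepaRG cells, plated 48 h then in serum-free induction medium, dosed in duplicate for 48 h with eight half-log concentrations up to 100 uM in 0.5% DMSO. Gene mRNA by Fluidigm TaqMan qRT-PCR, normalized to ACTB, GAPDH, POLR2A.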

[5] = read-out: Fatty Acid-Binding Protein 1 (FABP1), FABP1 (gene 2168); test: LTEA_HepaRG_FABP1: Life Technologies and Expression Analysis (LTEA) Assay for Fatty Acid-Binding Protein 1 (FABP1) using HepaRG (AID 2283494)
Summary of the method: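 HepaRG, 48 h post-plating switched to serum-free induction medium, then dosed 48 h (duplicate, 8 pts, ≤100 uM, 0.5% DMSO). RNA → Fluidigm TaqMan qRT-PCR, FABP1 normed to ACTB/GAPDH/POLR2A. Bidirectional curve fit vs DMSO.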

[6] = read-out: Cytochrome P450 4A22 (Homo sapiens) (UniProt Q5TCH4); test: LTEA_HepaRG_CYP4A22: Life Technologies and Expression Analysis (LTEA) Assay for Cytochrome P450 4A22 (CYP4A22) using HepaRG (AID 2283495)
Summary of the method: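 HepaRG, 48 h post-plating -> serum-free induction medium; dosed 48 h, duplicate, 8 conc. (100 uM top, half-log), 0.5% DMSO. Readout: CYP4A22 mRNA by qRT-PCR, ACTB/GAPDH/POLR2A normalization; gain/loss fit relative to DMSO.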

[7] = read-out: Cytochrome P450 7A1 (Homo sapiens) (UniProt P22680); test: LTEA_HepaRG_CYP7A1: Life Technologies and Expression Analysis (LTEA) Assay for Cytochrome P450 7A1 (CYP7A1) using HepaRG (AID 2283496)
Summary of the method: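 HepaRG cells plated 48 h, then switched to serum-free induction medium and exposed in duplicate for 48 h to 8-point half-log series from 100 uM in 0.5% DMSO. CYP7A1 mRNA by qRT-PCR (TaqMan), normalized to ACTB/GAPDH/POLR2A; bidirectional fit versus DMSO.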

[8] = read-out: Glutathione S-Transferase (GSTA2), GSTA2 (gene 2939); test: LTEA_HepaRG_GSTA2: Life Technologies and Expression Analysis (LTEA) Assay for Glutathione S-Transferase (GSTA2) using HepaRG (AID 2283497)
Summary of the method: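 HepaRG, 48 h dosing, 8-pt half-log CRC from 100 uM, 0.5% DMSO vehicle, n=2; RNA → Fluidigm TaqMan qRT-PCR; GSTA2 vs ACTB/GAPDH/POLR2A; gain/loss fit vs DMSO.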

[9] = read-out: Glutamate-cysteine ligase catalytic (GCLC), GCLC (gene 2729); test: LTEA_HepaRG_GCLC: Life Technologies and Expression Analysis (LTEA) Assay for Glutamate-cysteine ligase catalytic (GCLC) using HepaRG (AID 2283498)
Summary of the method: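 Read-out is GCLC transcript level by Fluidigm-based TaqMan qRT-PCR, normalized to three housekeeping genes and fitted in both directions relative to 0.5% DMSO. Human HepaRG cells received chemicals for 48 h, up to 100 uM.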

[10] = read-out: growth arrest and DNA damage 45 (GADD45G), GADD45G (gene 10912); test: LTEA_HepaRG_GADD45G: Life Technologies and Expression Analysis (LTEA) Assay for growth arrest and DNA damage 45 (GADD45G) using HepaRG (AID 2283499)
Summary of the method: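 HepaRG, 48 h exposure, top 100 uM, half-log 8-point series, 0.5% DMSO vehicle, duplicates. Readout: GADD45G transcript by qRT-PCR (Fluidigm array), housekeeping-normalised (ACTB/GAPDH/POLR2A). Bidirectional curve fit vs DMSO baseline.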

[11] = read-out: Glutamate-cysteine ligase regulatory (GCLM), GCLM (gene 2730); test: LTEA_HepaRG_GCLM: Life Technologies and Expression Analysis (LTEA) Assay for Glutamate-cysteine ligase regulatory (GCLM) using HepaRG (AID 2283500)
Summary of the method: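 Differentiated HepaRG cells exposed 48 h in serum-free induction medium to eight half-log concentrations up to 100 uM (0.5% DMSO). GCLM mRNA by TaqMan qRT-PCR, normalized to ACTB, GAPDH and POLR2A; bidirectional fit versus DMSO.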

[12] = read-out: Glutathione S-transferase M3 (GSTM3), GSTM3 (gene 2947); test: LTEA_HepaRG_GSTM3: Life Technologies and Expression Analysis (LTEA) Assay for Glutathione S-transferase M3 (GSTM3) using HepaRG (AID 2283501)
Summary of the method: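 qRT-PCR read-out of GSTM3 transcript, normalized to three housekeeping genes, from human HepaRG cells after 48 h chemical exposure. Eight-point half-log series, top 100 uM, 0.5% DMSO vehicle; gain or loss fitted relative to DMSO baseline.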

[13] = read-out: Heat shock 70 kDa protein 1 (HSPA1A), gene 3303; test: LTEA_HepaRG_HSPA1A: Life Technologies and Expression Analysis (LTEA) Assay for Heat shock 70 kDa protein 1 (HSPA1A) using HepaRG (AID 2283502)
Summary of the method: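 Human HepaRG cells in serum-free induction medium were exposed in duplicate for 48 h to 8 half-log concentrations, highest 100 uM, in 0.5% DMSO. HSPA1A mRNA read by TaqMan qRT-PCR, normalized to ACTB, GAPDH, POLR2A, fitted bidirectionally against DMSO.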

[14] = read-out: 3-Hydroxy-3-Methylglutaryl-CoA Synthase 2 (HMGCS2), HMGCS2 (gene 3158); test: LTEA_HepaRG_HMGCS2: Life Technologies and Expression Analysis (LTEA) Assay for 3-Hydroxy-3-Methylglutaryl-CoA Synthase 2 (HMGCS2) using HepaRG (AID 2283504)
Summary of the method: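 qRT-PCR read-out of HMGCS2 transcript, normalised to three housekeeping genes, in HepaRG cells after 48 h chemical exposure. Eight-point curves from 100 uM, half-log dilutions, 0.5% DMSO vehicle; gain or loss fitted relative to DMSO baseline.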

HGF (gene 3082) = test: LTEA_HepaRG_HGF: Life Technologies and Expression Analysis (LTEA) Assay for Hepatocyte Growth Facto (HGF) using HepaRG (AID 2283505)
Summary of the method: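 HepaRG, 48 h dosing, 8-pt half-log series from 100 uM in 0.5% DMSO, duplicates. Readout: TaqMan qRT-PCR of HGF mRNA, housekeeping-normalized; bidirectional curve fit vs DMSO baseline.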

[15] = read-out: Insulin Like Growth Factor 1 (IGF1), IGF1 (gene 3479); test: LTEA_HepaRG_IGF1: Life Technologies and Expression Analysis (LTEA) Assay for Insulin Like Growth Factor 1 (IGF1) using HepaRG (AID 2283506)
Summary of the method: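 Differentiated HepaRG cells in serum-free induction medium, exposed 48 h in duplicate to 8 half-log concentrations up to 100 uM in 0.5% DMSO. IGF1 mRNA by Fluidigm qRT-PCR, normalised to ACTB, GAPDH and POLR2A.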

[16] = read-out: Intercellular Adhesion Molecule 1 (ICAM1), ICAM1 (gene 3383); test: LTEA_HepaRG_ICAM1: Life Technologies and Expression Analysis (LTEA) Assay for Intercellular Adhesion Molecule 1 (ICAM1) using HepaRG (AID 2283507)
Summary of the method: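 HepaRG, 48 h exposure, 8-pt half-log series from 100 uM, 0.5% DMSO vehicle, duplicates. Readout: TaqMan qRT-PCR mRNA, housekeeping-normalized (ACTB/GAPDH/POLR2A). Bidirectional curve fit vs DMSO baseline.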

[17] = read-out: Cytochrome P450 3A7 (Homo sapiens) (UniProt P24462); test: LTEA_HepaRG_CYP3A7: Life Technologies and Expression Analysis (LTEA) Assay for CYP3A7 using HepaRG (AID 2283492)
Summary of the method: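 CYP3A7 transcript levels were read by TaqMan qRT-PCR on Fluidigm arrays after 48 h chemical exposure of human HepaRG cells, with housekeeping-gene normalisation. Eight half-log concentrations up to 100 uM in 0.5% DMSO were tested in duplicate.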

[18] = read-out: Hypoxia-inducible factor 1-alpha (Homo sapiens) (UniProt Q16665); test: LTEA_HepaRG_HIF1A: Life Technologies and Expression Analysis (LTEA) Assay for Hypoxia-inducible factor 1 (HIF1A) Trancription factor using HepaRG (AID 2283503)
Summary of the method: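 Differentiated HepaRG cells in serum-free induction medium exposed 48 h, in duplicate, to 8-point half-log series from 100 uM in 0.5% DMSO. HIF1A mRNA measured by TaqMan qRT-PCR, normalized to ACTB/GAPDH/POLR2A, fitted bidirectionally versus DMSO.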

Measured: AC50

Chain of Cytochrome P450 3A7 (Homo sapiens) (P24462 whole entry, looked up): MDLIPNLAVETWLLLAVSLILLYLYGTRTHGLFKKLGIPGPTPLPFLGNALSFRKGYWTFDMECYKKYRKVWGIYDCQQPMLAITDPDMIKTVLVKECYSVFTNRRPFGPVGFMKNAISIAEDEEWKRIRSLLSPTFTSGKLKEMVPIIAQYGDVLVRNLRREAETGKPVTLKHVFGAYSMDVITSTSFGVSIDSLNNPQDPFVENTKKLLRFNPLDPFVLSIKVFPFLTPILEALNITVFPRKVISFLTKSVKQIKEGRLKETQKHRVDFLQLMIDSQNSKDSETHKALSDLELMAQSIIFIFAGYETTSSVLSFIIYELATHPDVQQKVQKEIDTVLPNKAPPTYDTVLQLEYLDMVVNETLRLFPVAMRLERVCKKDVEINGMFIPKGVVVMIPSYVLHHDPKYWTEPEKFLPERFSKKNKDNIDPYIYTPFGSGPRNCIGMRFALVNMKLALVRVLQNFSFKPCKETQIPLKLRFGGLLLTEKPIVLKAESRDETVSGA
Chain of Hypoxia-inducible factor 1-alpha (Homo sapiens) (Q16665 whole entry, looked up): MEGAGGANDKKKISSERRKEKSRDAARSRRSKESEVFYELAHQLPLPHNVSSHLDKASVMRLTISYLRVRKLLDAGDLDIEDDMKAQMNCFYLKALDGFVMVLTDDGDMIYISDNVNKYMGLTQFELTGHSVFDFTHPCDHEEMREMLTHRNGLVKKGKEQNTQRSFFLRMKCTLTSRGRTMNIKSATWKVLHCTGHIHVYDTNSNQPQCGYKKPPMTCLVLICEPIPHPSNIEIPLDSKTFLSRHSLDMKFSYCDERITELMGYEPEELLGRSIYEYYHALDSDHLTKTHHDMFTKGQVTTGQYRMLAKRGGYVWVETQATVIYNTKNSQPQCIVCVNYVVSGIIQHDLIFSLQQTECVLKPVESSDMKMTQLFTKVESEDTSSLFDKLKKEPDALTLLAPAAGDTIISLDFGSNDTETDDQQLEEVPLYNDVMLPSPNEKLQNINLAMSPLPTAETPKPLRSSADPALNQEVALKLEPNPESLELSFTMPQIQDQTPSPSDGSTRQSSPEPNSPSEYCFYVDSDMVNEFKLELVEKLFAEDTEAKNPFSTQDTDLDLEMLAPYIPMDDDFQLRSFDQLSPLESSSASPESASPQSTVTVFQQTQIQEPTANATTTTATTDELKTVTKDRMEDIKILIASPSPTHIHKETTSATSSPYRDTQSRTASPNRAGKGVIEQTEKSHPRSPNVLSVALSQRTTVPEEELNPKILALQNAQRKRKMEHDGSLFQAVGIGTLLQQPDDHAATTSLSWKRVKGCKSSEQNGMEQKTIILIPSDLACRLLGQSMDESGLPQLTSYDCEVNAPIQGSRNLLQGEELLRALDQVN

C[C@]12CC[C@@H]3c4ccc(O)cc4CC[C@H]3[C@@H]1CC[C@@H]2O
active: CYP3A5 (gene 1577) 50 µM | [5] 29 µM | [6] 50 µM | [15] 31.2 µM
inactive: [1] | [2] | [3] | [4] | [7] | [8] | [9] | [10] | [11] | [12] | [13] | [14] | HGF (gene 3082) | [16]

CCCCOCCOCCO
inactive: [1] | [2] | [3] | [4] | [17] | CYP3A5 (gene 1577) | [5] | [6] | [7] | [8] | [9] | [10] | [11] | [12] | [13] | [18] | [14] | HGF (gene 3082) | [15] | [16]

C=C(C)C(N)=O
inactive: [1] | [2] | [3] | [4] | [17] | CYP3A5 (gene 1577) | [5] | [6] | [7] | [8] | [9] | [10] | [11] | [12] | [13] | [18] | [14] | HGF (gene 3082) | [15] | [16]

C#C[C@]1(O)CC[C@H]2[C@@H]3CCc4cc(O)ccc4[C@H]3CC[C@@]21C
inactive: [1] | [2] | [3] | [4] | [17] | CYP3A5 (gene 1577) | [5] | [6] | [7] | [8] | [9] | [10] | [12] | [13] | [18] | [14] | HGF (gene 3082) | [15] | [16]
